CYP2C19 inh – blockers of cytochrome P450 2C19 activity – biochemical, luminescence, ADME assay, primary screen | P33261 | CYP2C19 Supersomes, luciferin-H EGE luminescence, 30 min | inhibition, % at 5 µM | 96,000 tested, 21% active | AID 778, 2007;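 active = CYP2C19 inhibition above a set limit at 5 µM in the primary screen, cut at about 50% in these data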;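 also: plate controls were negative control wells for no effect and 2.5 mM tranylcypromine positive control for full effect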
CYP2C9 activ – human CYP2C9 activators, primary screen, biochemical, luminescence. Cytochrome P450 2C9 (Homo sapiens), P11712. recombinant CYP2C9, luciferin-H conversion; hits give high values; factor 1 = untreated enzyme, 0 = blocked. activation factor at 5 µM. 96,000 tested, 1.4% active. AID 1024, 2008;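 active = activation factor of 2 or more for CYP2C9 at a 5 µM dose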;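 also: 0 = sulfaphenazole-blocked wells and 1 = vehicle-only wells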
Target sequence (P11712 whole entry, looked up): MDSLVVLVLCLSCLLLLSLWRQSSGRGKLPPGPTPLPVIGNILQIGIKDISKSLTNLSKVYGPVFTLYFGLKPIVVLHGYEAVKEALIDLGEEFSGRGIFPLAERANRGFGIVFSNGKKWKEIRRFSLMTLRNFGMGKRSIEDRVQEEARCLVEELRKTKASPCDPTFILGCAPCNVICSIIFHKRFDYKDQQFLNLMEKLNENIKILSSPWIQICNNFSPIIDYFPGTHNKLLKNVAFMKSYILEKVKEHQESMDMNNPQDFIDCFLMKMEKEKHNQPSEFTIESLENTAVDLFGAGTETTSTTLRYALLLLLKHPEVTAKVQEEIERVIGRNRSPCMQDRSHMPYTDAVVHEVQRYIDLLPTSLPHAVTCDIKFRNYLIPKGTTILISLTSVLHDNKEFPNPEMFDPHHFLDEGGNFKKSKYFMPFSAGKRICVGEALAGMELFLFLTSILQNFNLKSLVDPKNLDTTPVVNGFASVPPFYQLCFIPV
CYP2C19 activ – human CYP2C19 activators, primary screen, biochemical, luminescence | Cytochrome P450 2C19 (Homo sapiens), P33261 | recombinant CYP2C19, luciferin-H EGE luminescence; hits give high values; 0 = fully inhibited enzyme, 1 = untreated enzyme | activation factor at 5 µM | 96,000 tested, under 10 active;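 active = activation factor of at least 2 at 5 µM in the primary screen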;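 also: 0 = wells with 2.5 mM tranylcypromine and 1 = vehicle-only wells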
Cav3 T inh – Cav3.2 calcium influx blockers – cell-based, Fluo-4 calcium fluorescence, FDSS, MLSMR library, primary screen; Cav3.2-expressing cells; hits give low values; B-score at 10 µM; 100,000 tested, 4% active; AID 449739, 2010;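 active = single-dose well whose peak fluorescence ratio is a statistical outlier from its plate by either plate-standardised score or position-corrected B-score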
CYP2C9 inhib – blockers of cytochrome P450 2C9 activity – biochemical, luminescence, ADME assay, primary screen. P11712. AID 777, 2007. CYP2C9 Supersomes, luciferin-H conversion. inhibition, % at 5 µM. 96,000 tested, 20% active;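 active = blocking of liver enzyme CYP2C9 beyond about 50% at 5 µM, limit read from the data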
* = called active by the depositor; . = no result given. Shown are actives, neighbours in structure and some others; about 27% of the full set was active somewhere.

SMILES | CYP2C19 inh | CYP2C9 activ | CYP2C19 activ | Cav3 T inh | CYP2C9 inhib
CCOC(=O)Cc1csc(NC(=O)C(C)(C)CC)n1 | 14.0 | 0.6 | 0.9 | 0.267 | 43.3
C=CCSC1=C(C#N)C(c2ccccc2Cl)CC(=O)N1 (stereo unspecified) | 73.0* | 0.5 | 0.3 | -0.00176 | 49.8
CC1=C(C(=O)Nc2ccccc2)C(c2ccncc2)C(C#N)=C(SCC(=O)NC2CC2)N1 (stereo unspecified) | 85.3* | 0.2 | 0.1 | -0.122 | 77.2*
COc1ccc(NC(=O)C2CC(=O)NC3=C2C(=O)CC(C)(C)C3)cc1 (stereo unspecified) | -6.8 | 1.1 | 1.1 | -0.0891 | -6.5
CN(CC(CC(=O)Nc1nncs1)c1ccccc1)S(=O)(=O)c1ccccc1 (stereo unspecified) | 89.8* | 0.5 | 0.1 | -2.44 | 54.1*
COC(=O)c1ccc(OC)cc1OCC(=O)N1CCN(c2ccc(F)cc2)CC1 | 64.5* | 0.7 | 0.4 | 0.0294 | 32.5
CCO[C@H]1OC(C(=O)N2CCOCC2)=C[C@@H](C2CC2)[C@@H]1CCCO | . | . | . | 0.298 | .
C=CCn1c(SCc2c(C)noc2C)nc2sc3c(c2c1=O)CCCCC3 | 55.8* | 0 | 0.4 | -4.31* | 95.3*
c1ccc(COc2ccc(CN3CCN(c4ccccn4)CC3)cc2)cc1 | 37.9 | 0.4 | 0.6 | -0.973 | 58.9*
CCCCOCP(=O)(CCCC)COCCCC | 13.1 | 1 | 0.9 | -1.05 | 0.2
Cc1cc2c(N=O)c(NO)ccc2[nH]1 | 25.8 | 0.5 | 0.7 | 0.265 | 45.7
Cc1cc2oc(=O)cc(CN3CCN(S(=O)(=O)c4ccc5c(c4)OCCO5)CC3)c2cc1C | 58.2* | 0.2 | 0.4 | -2.86 | 83.7*
CCOC(=O)c1c(C)nc2sc3c(=O)n(-c4ccc(OC)cc4)cnc3c2c1-c1ccc(OC)cc1 | 74.3* | 0.2 | 0.3 | 0.0407 | 80.3*
CCC(=O)N1c2ccc(S(=O)(=O)N(CCO)Cc3ccccc3)cc2CC1C (stereo unspecified) | 51.9* | 0.4 | 0.5 | 1.05 | 56.2*
COc1ccc(OC)c(N2C(=O)CC(C(C)c3ccccc3)C2=O)c1 (stereo unspecified) | 66.2* | 0.8 | 0.3 | -0.251 | 19.1
Cn1c(CCNC(=O)c2ccco2)nc2cc(NS(=O)(=O)c3ccccc3)ccc21 | 31.3 | 0.4 | 0.7 | 0.359 | 56.4*
Cc1cccc(C)c1OCCCCCNCCO | 17.9 | 1 | 0.8 | 0.538 | 4.3
O=C(CN1CCOCC1)N(c1ccccc1)c1ccc2ccccc2c1 | 76.5* | 0.6 | 0.2 | 0.05 | 44.8
CCCC1(c2ccccc2)NC(=O)N(CC(=O)Nc2sc(-c3ccccc3)cc2C(=O)OCC)C1=O (stereo unspecified) | 5.3 | 0.4 | 0.9 | -0.575 | 60.3*
CCCCC(CC)C1OCC(CN2CCCC2)O1 (stereo unspecified) | 17.1 | 1 | 0.8 | 0.196 | -0.8
Cc1cccc(C(=O)N[C@@H]2c3ccccc3C[C@@H]2O)n1 | . | . | . | 0.641 | .
COCCn1cc(C(=O)N2CCN(C)CC2)c2c3ccccc3n(C)c2c1=O | -0.4 | 1 | 1 | 1.14 | -1.3
CCCCn1c(SCC(=O)N2CCCCC2)nc2cc(S(N)(=O)=O)ccc21 | 9.4 | 0.8 | 0.9 | 0.787 | 23.7
O=C(CCNS(=O)(=O)c1ccc(Cl)cc1)N1CCC2(O)CCCCC2C1 (stereo unspecified) | -8.9 | 0.8 | 1.1 | 0.112 | 15.9
O=c1[nH]c2ccc(S(=O)(=O)Nc3ccc(-c4nnc5n4CCCCC5)cc3)cc2o1 | 6.7 | 0.7 | 0.9 | -0.173 | 30.9
SMILES | CYP2C19 inh | CYP2C9 activ | CYP2C19 activ | Cav3 T inh | CYP2C9 inhib
COc1ccc(N(C(=O)C2CCCCC2)C2C=CS(=O)(=O)C2)c(OC)c1 (stereo unspecified) | 21.1 | 0.8 | 0.8 | -0.477 | 15.2
C/C(=C\[C@@H](NP(=O)(c1ccccc1)c1ccccc1)c1ccccc1)CO[Si](c1ccccc1)(c1ccccc1)C(C)(C)C | . | . | . | -1.33 | .
O=C(CCC(NC(=O)OCc1ccccc1)C(=O)OCC(=O)N1CCCCC1)OCC(=O)N1CCCCC1 (stereo unspecified) | 83.2* | 0.1 | 0.2 | 0.283 | 91.7*
CCOc1ccccc1N1CCN(CC(=O)Nc2nnc(CC)s2)CC1 | . | . | . | -0.0311 | .
CC(C)(C)CN1C(=O)C(=O)NC[C@@H]1Cc1ccc(O)cc1 | . | . | . | -0.00563 | .
Cc1cc(C(=O)OCn2nnc3ccccc3c2=O)c(C)n1-c1ccccc1 | 77.5* | 0.2 | 0.2 | . | 84.4*
Cc1ccc(S(=O)(=O)N2CCN(C3CC(=O)N(CCc4ccccc4)C3=O)CC2)cc1C (stereo unspecified) | 50.4* | 1.5 | 0.5 | -0.398 | -46.5
CC(NC(=O)Nc1nnc(C(F)(F)F)s1)(C(F)(F)F)C(F)(F)F | 5.9 | 0.3 | 0.9 | -7.7* | 65.6*
COC(=O)c1ccc(CSc2nc3ccccc3c(=O)n2-c2ccc(OC)c(OC)c2)o1 | 94.3* | 0 | 0.1 | -1.24 | 95.8*
CCCNC(=O)NC1C(NC(=O)NCCC)N(C)C(=O)N1C (stereo unspecified) | 9.2 | 1 | 0.9 | -0.843 | 0.9
COc1ccccc1C1C(C#N)=C(N)Oc2cc(C)n(CCCn3ccnc3)c(=O)c21 (stereo unspecified) | 90.0* | 0 | 0.1 | 1.14 | 100.0*
COc1ccc(OCC(=O)NC2CC(C)(C)NC(C)(C)C2)cc1 | -4.3 | 1.1 | 1 | -0.342 | -7.7
O=C(CN1CCCCC1)Nc1ccc(F)c(Cl)c1 | 80.9* | 0.9 | 0.2 | 0.247 | 7.7
COc1ccc(-n2nc(C(=O)Nc3ccc4c(c3)OCO4)c3ccccc3c2=O)cc1 | 14.3 | 0.2 | 0.9 | . | 78.6*
CC1=CC(c2ccc(Cl)cc2)n2nc(NC(=O)c3ccccc3)nc2N1 (stereo unspecified) | 10.3 | 0.6 | 0.9 | -1.83 | 42.7
Fc1ccc(Oc2cc(N3CCOCC3)nc(-c3ccccc3)n2)c(F)c1 | 1.2 | 1.1 | 1 | 0.896 | -8.8
CCSc1nnc(Cc2cc(=O)[nH]c(=O)[nH]2)n1-c1cc(C)ccc1C | -14.7 | 1.1 | 1.1 | 0.407 | -9.0
Cc1ccc(NC(=O)N2CCOCC2)c(C)c1 | 4.0 | 1 | 1 | 1.12 | 1.3
N#CC1=C(SCc2ccccc2)NC(=O)CC1c1cccc(O)c1 (stereo unspecified) | 78.2* | 0.4 | 0.2 | 0.861 | 61.9*
Cc1nnc(SCC(=O)NC(=O)NCc2ccco2)n1Cc1ccccc1 | 16.5 | 0.3 | 0.8 | -0.0441 | 66.8*
CCOC(=O)C1CCCN(C(=O)CCc2ccccc2)C1 (stereo unspecified) | 36.3 | 0.8 | 0.6 | 0.0466 | 17.7
Cc1cc(C)c(S(=O)(=O)c2c(C)cccc2C)c(OCC(C)C)n1 | 83.8* | 0.1 | 0.2 | . | 91.0*
Cc1ccc(C2=NN(S(C)(=O)=O)C(c3cccs3)C2)cc1 (stereo unspecified) | 99.3* | 0.6 | 0 | 0.538 | 44.2
COc1cccc(Nc2cc(C)nc3ccccc23)c1 | . | . | . | -0.808 | .

Screening results (PubChem BioAssay)
